Hit rate of the full screen: of about 53,000 sequences, about 3,700 (7%) were called active. This is one part of a sample in which actives are shown more often than they occur.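 The calls were made as follows: active = gene knockdowns whose robust z-score for IL-1 alpha signal is at least 2 or at most -2, so actives lie on both sides; inactive = the rest.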
Test: Components of the Cytosolic LPS Sensing Pathway: Gene Identification via Genome-wide siRNA Screen;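 also: robust z of the log signal after scaling to non-targeting control siRNA wells of the plate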
Conditions: RAW264.7 macrophages, IL-1a HTRF, actives lie on both sides, screened at 100 nM (by protocol), cells primed 5 h with Pam3CSK4 first
How it was run: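 Cells (RAW264.7, 1×10^4 per well) were transfected with siRNA at 100 nM and cultured 48h at 37 degrees C. Pam3CSK4 was added for 5 hours; LipidA transfection followed for 24 hour. IL-1a was then measured by HTRF.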

z-score, active:
GCCGUCUCUGUGUCACAAATT against Sirt1 -2.19, GCUACAUACCCAAAUACAUTT against Trpc4ap 2.1, GGGCUGAGGAGAAAAUGCATT against Meg3 -2.37, GCAAAGUACCCACCUUUGUTT against Pitpna 2.06, CGACAACAUUUUCCUGUCATT against Serpinc1 -2.07, GGAAGGAUAUUGGUUACCATT against Zmynd11 -2.28, GGACAUGUGUAAAUAAUCATT against En2 3.4

z-score, inactive:
CCAUCUGUAACGGAUCUGATT against Prorsd1 0.893, GCCAUAUGCUAUCAAGAUGTT against Pskh1 -0.715, CCGGAGGUUCCAACAAACUTT against Dlx1 -0.591, CCCAGGUAGAGACAUUGCUTT against 6330444E15Rik -1.89, CCAAGAAAUUGCACUGGGATT against A130050O07Rik 0.781, GGACUGUACAGUGGCAUUATT against Cd70 -1.69, GCUAAUUGUUCACUAAAGGTT against 1700029H14Rik 0.655, GGCUGCUGACAUUUUCAUCTT against Lrrc28 1.53, GCCCACUCACACCUAUUCUTT against Olfr1388 0.406, GGAUAAAGGAAAAGAAACATT against Rcvrn -1.34, CGAAACCUCUAAGAAGAUATT against Pole -0.264, GCUGCCACUGGACACAUAATT against 4930591A17Rik -0.0198, CCGACCUGAAGACCUUACATT against Tmem18 -0.501, CGGCGACAUUGUUUUGCUATT against Acvr2a 1.19, GGAAAUAUUUUCUCAGCAATT against Pcdhga1 1.52, GCGAGUUGUUUCCAUAGUUTT against Gpr22 -0.388, GCUUAAGGGAUAACAUAUUTT against Svs2 -0.756, GGUAACAUGGCAGAUUUUATT against Aif1l 0.618, GCCUUGCCCUGACUAUGUUTT against Paqr3 0.0997, GGUAUUUGUAAAUUUGAGGTT against Atl1 0.309, GGUGGUCUACUUAGGUUUATT against Sc5d 0.63, GGAUUCAGAAAUCUGGAAATT against Nmnat3 -0.199, GCAUGGGCAUAACCGAAAGTT against Rex2 -0.332

— PubChem BioAssay AID1508600 (Functional Genomics Laboratory (NCATS/FGL), 2020)
